Rows were chosen to be rich in hits. Some 12% of all compounds tested hit in one or more screens of this group.
JMJD2A Tudor inh: qHTS Assay for Inhibitors of JMJD2A-Tudor Domain; Lysine-specific demethylase 4A (Homo sapiens), O75164; AlphaScreen JMJD2A-Tudor / H3K4me3 peptide binding; Potency, µM (highest dose often 114 µM), usual class: inhibitors; 390,000 tested, 4.4% active; AID 504339, 2011; further: nearly all actives have a fitted effect of over 50% in size
HP1b chromo inh: HTS for Inhibitors of HP1-beta Chromodomain Interactions with Methylated Histone Tails; Chromobox protein homolog 1 (Homo sapiens), P83916; AlphaScreen HP1-beta / biotin-H3K9me3 peptide binding; Potency, µM (series often up to 114 µM), hits mostly inhibitors; 390,000 tested, 0.56% active; AID 540317, 2011; further: nearly all actives have a fitted effect of over 70% in size
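Compound inhibition of the preformed complex between 50 nM HP1-beta and 50 nM biotinylated H3K9me3 peptide was read by AlphaScreen. Buffer was PBS pH 7.4 with 0.01% Tween-20. Incubations ran 30 min at room temperature, with 10 ug/mL donor/acceptor beads.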
G9a block: qHTS Assay for Inhibitors of Histone Lysine Methyltransferase G9a. Potency, µM (series often up to 102 µM), actives largely listed as inhibitors. 350,000 tested, 8.8% active. G9a H3K9 monomethylation, AlphaScreen, 2 h. Histone-lysine N-methyltransferase EHMT2 (Homo sapiens), Q96KQ7; further: nearly all actives have a fitted effect of over 75% in size
Target sequence (Q96KQ7 913-1193 limits assumed): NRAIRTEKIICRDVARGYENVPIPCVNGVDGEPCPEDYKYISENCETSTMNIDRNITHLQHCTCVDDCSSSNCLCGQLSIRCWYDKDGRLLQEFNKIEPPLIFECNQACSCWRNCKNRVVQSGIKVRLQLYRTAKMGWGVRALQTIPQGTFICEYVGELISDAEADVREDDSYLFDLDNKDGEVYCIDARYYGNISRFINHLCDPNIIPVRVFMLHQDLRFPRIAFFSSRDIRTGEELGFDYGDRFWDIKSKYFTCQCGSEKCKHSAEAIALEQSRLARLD
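Quantitative HTS format: methyltransferase activity on a biotin-tagged H3K9 peptide is measured by AlphaScreen, using a rabbit anti-monomethyl-H3K9 antibody with streptavidin donor and anti-IgG acceptor beads. Final levels are 20 nM enzyme, 500 nM peptide, 20 uM SAM; 2 h RT.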
PLK1 PBD inh: qHTS for Inhibitors of PLK1-PDB (polo-like kinase 1 - polo-box domain): Primary Screen; Serine/threonine-protein kinase PLK1 (Homo sapiens), P53350; Potency, µM, usual class: inhibitors; AID 720504, 2013; 360,000 tested, 2.8% active; Plk1 PBD binding of FITC phosphopeptide, fluorescence polarization; further: series mostly up to about 57 µM; nearly all actives have a fitted effect of over 65% in size
PI5P4Ka inh: qHTS for Inhibitors of phosphatidylinositol 5-phosphate 4-kinase (PI5P4K) | Phosphatidylinositol 5-phosphate 4-kinase type-2 alpha (Homo sapiens), P48426 | PI5P4Kalpha enzyme, ADP-Glo luminescence, 60 min; hits give low values | max response, % | 330,000 tested, 1.2% active | AID 652105, 2013; active means max response of -50% or lower; inconclusive means between -30% and -50%; inactive means -30% or higher; further: value at the top dose of about 77 µM
Target sequence (P48426 whole entry, looked up): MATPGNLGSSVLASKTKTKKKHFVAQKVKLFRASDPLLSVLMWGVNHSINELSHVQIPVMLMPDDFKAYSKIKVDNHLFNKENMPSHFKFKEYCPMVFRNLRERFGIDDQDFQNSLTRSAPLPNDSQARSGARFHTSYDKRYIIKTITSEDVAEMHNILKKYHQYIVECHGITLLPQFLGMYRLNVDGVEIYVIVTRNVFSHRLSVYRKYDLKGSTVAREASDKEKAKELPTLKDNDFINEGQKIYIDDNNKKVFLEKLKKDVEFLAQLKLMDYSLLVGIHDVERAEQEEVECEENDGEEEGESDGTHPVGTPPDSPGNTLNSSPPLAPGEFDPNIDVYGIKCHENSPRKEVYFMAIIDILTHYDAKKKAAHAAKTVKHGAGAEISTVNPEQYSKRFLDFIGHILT
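ADP-Glo luminescence end-point after a 60 min room-temperature kinase reaction. PI5P4Kalpha and substrate in HEPES pH 7.4 buffer with EGTA, 0.1% CHAPS and 5% DMSO; ATP at 5 microM final.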
BAZ2B block: qHTS Assay for Inhibitors of BAZ2B; Bromodomain adjacent to zinc finger domain protein 2B (Homo sapiens), Q9UIF8; AlphaScreen BAZ2B-H3K14Ac peptide displacement; Potency, µM (doses to about 114 µM), usual class: inhibitors; 360,000 tested, 4.4% active; further: nearly all actives have a fitted effect of over 60% in size
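In this displacement format the biotinylated H3(5-23) peptide acetylated at Lys14 serves as ligand at 50 nM, with BAZ2B at 50 nM in PBS pH 7.4 containing 0.01% Tween-20. Donor and acceptor beads are 10 ug/mL final.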
Of the large screens only hits and unclear results are named; the others gave an inactive call; ! = not active in a repeat. Unless noted, the call rests on the fitted dose curve; in most records, active means well fitted curve in the direction sought with a large enough effect; inconclusive means small, poorly fitted or top-dose-only effect, or another doubt; inactive means no such curve, though single readings can be large; an effect the other way counts as inactive or inconclusive.

CCS(=O)(=O)c1ncc(Cl)c(C(=O)Nc2c(C(=O)Nc3cccc(C)c3)oc3ccccc23)n1	G9a block inconclusive (no result: PLK1 PBD inh, PI5P4Ka inh)
CCc1ccc(NC(=O)Cn2ccn(-c3ccc(OC)cc3)c(=O)c2=O)cc1	none (no result: PLK1 PBD inh, PI5P4Ka inh)
CCCNC(=O)C1(C)CCCN(Cc2ccc(-c3ccccn3)cc2)C1 (stereo not drawn)	none (no result: JMJD2A Tudor inh, HP1b chromo inh, G9a block, BAZ2B block)
COc1cc(OC)cc(-c2nc3nc(C)c(CCC(=O)Nc4ccc(C)cc4C)c(C)n3n2)c1	none (no result: PLK1 PBD inh, PI5P4Ka inh)
O=C(O)CC1C(=O)NCCN1C/C=C/c1ccccc1 (stereo not drawn)	G9a block inconclusive
O=C(CSc1ccc2nnc(-c3cccs3)n2n1)N1CCCC1	G9a block 18µM, BAZ2B block inconclusive
CC1CCC(NC(=O)COc2ccc(C(=O)c3ccccc3)cc2)CC1 (stereo not drawn)	none
COc1ccc(N2CCN(C(=O)c3cn(C)c(=O)c4c3c3ccccc3n4C)CC2)cc1	JMJD2A Tudor inh inconclusive, G9a block 32µM, BAZ2B block 45µM (no result: PI5P4Ka inh)
O=C(O)CC(C(=O)OCC1CCCO1)N1CCOCC1 (stereo not drawn)	none
CCOC(=O)c1ccc(NS(=O)(=O)c2ccc3c(c2)n(C)c(=O)n3C)cc1	BAZ2B block 79µM!
COc1ccc(-c2nc(CS(=O)CC(=O)NC3CCCCC3C)c(C)o2)cc1 (stereo not drawn)	none
CCCCn1c(N)c(N(CCOC)C(=O)C2CCCN(C(=O)c3ccc(Cl)cc3)C2)c(=O)[nH]c1=O (stereo not drawn)	G9a block 28µM
CNc1ccc(Br)cc(C(=O)/C=C/c2cccc(OC)c2)c1=O	JMJD2A Tudor inh 44.7µM, HP1b chromo inh inconclusive, G9a block 7.94µM, BAZ2B block 44.7µM
Cc1ccc(C)c(NC(=O)CSc2c(C)cnc3c2c(=O)n(C)c(=O)n3C)c1	none (no result: PLK1 PBD inh, PI5P4Ka inh)
Cc1cccc(OC(C)C(=O)Nc2ccccc2C(=O)N2CCCCC2)c1 (stereo not drawn)	G9a block 35µM
C=CCCC(=O)Nc1nc(C)c(-c2csc(Nc3ccccc3OC)n2)s1	JMJD2A Tudor inh inconclusive, G9a block 25µM, BAZ2B block inconclusive
CCCCC(=O)OC1=C(C(C)=O)N(Cc2ccccc2)S(=O)(=O)c2ccccc21	JMJD2A Tudor inh 79.4µM, G9a block inconclusive, BAZ2B block inconclusive (no result: PLK1 PBD inh, PI5P4Ka inh)
N#CC1=C(N)N(c2ccc(F)cc2)C2=C(C1c1ccc(O)cc1)S(=O)(=O)CC2 (stereo not drawn)	JMJD2A Tudor inh 32µM, HP1b chromo inh 40µM, G9a block 4µM, PLK1 PBD inh 15µM, PI5P4Ka inh inconclusive, BAZ2B block 35µM
O=C1C(C=NCc2ccccn2)=C(O)c2ccccc21	BAZ2B block 89µM (no result: PI5P4Ka inh)
NC1=NC(=Nc2ccc(Br)cc2)c2ccccc21	G9a block inconclusive
Cc1ccc(C)c(NC(=S)/C(=C(\[O-])c2ccc(OC(F)F)cc2)[n+]2ccccc2)c1	G9a block 40µM, BAZ2B block inconclusive
CC(C)CNC(=O)C1Nc2ccc(OC(F)(F)F)cc2C2C=CCC12 (stereo not drawn)	JMJD2A Tudor inh inconclusive, PI5P4Ka inh inconclusive (no result: G9a block, BAZ2B block)
O=C(N/N=C\c1ccc([N+](=O)[O-])o1)c1cncc(Br)c1	PI5P4Ka inh inconclusive
Cc1cccc(CNC(=O)CS(=O)(=O)c2cccc3nsnc23)c1	none (no result: PLK1 PBD inh, PI5P4Ka inh)
CC(C)c1ccc(OCC(=O)Nc2c3c(nn2C(C)(C)C)CS(=O)(=O)C3)cc1	G9a block inconclusive
COc1ccc(N2CCN(CCCNC(=O)c3ccc4nc(Cc5ccccc5)oc4c3)CC2)cc1	JMJD2A Tudor inh 32µM, G9a block 14µM, BAZ2B block 40µM (no result: PLK1 PBD inh, PI5P4Ka inh)
COc1cccc(NC(=O)CN2C(=O)NC3(CCCc4ccccc43)C2=O)c1 (stereo not drawn)	G9a block 10µM
COc1ccc(OCC(=O)NC2CCCN(Cc3ccc(Cl)cc3)C2)cc1 (stereo not drawn)	BAZ2B block inconclusive (no result: G9a block)
COc1cccc(-c2cnc3c(NC=O)cc(-c4ccncc4)cn23)c1	none (no result: JMJD2A Tudor inh, HP1b chromo inh, G9a block, BAZ2B block)
O=C(O)C(Oc1ccc2cc(-c3ccc(Cl)cc3)c(=O)oc2c1)c1ccccc1 (stereo not drawn)	PLK1 PBD inh 42µM (no result: G9a block)
O=C(CN1C(=O)c2ccccc2C1=O)NCC(=O)Nc1ccccc1	none (no result: G9a block, BAZ2B block)
Cc1ncoc1C(=O)Nc1ncc([N+](=O)[O-])s1	JMJD2A Tudor inh 40µM, HP1b chromo inh inconclusive, G9a block 4.5µM, PLK1 PBD inh inconclusive, PI5P4Ka inh inconclusive, BAZ2B block inconclusive
CN(C)c1ccc(C=C2C(=O)OC(C)(C)OC2=O)cc1	G9a block inconclusive, PLK1 PBD inh inconclusive
CCC(CC)CN1CCN=C1N(C)C	none
Cc1ccc(NC(=O)CC2S/C(=N/N=C3/NC(=O)CS3)NC2=O)cc1 (stereo not drawn)	JMJD2A Tudor inh inconclusive, G9a block inconclusive, BAZ2B block 56µM
COCCNC(=O)/C(C#N)=C/c1cc(Br)c(O)c(OC)c1	G9a block 14µM, PI5P4Ka inh inconclusive
NC(=S)N=Nc1c(O)n(Cc2ccccc2)c2ccccc12	BAZ2B block inconclusive
CC(C)C(C)(C#N)NC(=O)CSc1nc2scc(-c3ccco3)c2c(=O)n1-c1ccccc1 (stereo not drawn)	G9a block 45µM
O=C(CCc1ccc(S(=O)(=O)N2CCOCC2)cc1)N/N=C/c1ccc(O)c(O)c1O	JMJD2A Tudor inh 79µM, HP1b chromo inh inconclusive, G9a block 7.9µM, PLK1 PBD inh 11µM, PI5P4Ka inh inconclusive, BAZ2B block inconclusive
NC(=O)N/N=C/c1ccc(N2CCOCC2)s1	G9a block 3.2µM
Cc1ccccc1C(=O)NNC(=S)NC(=O)c1cccs1	G9a block inconclusive
CCOC(=O)CC1=C(C(=O)OCC)C(c2ccc(C)o2)C(C#N)=C(N)O1 (stereo not drawn)	G9a block 25µM
CCOC(=O)CC(=O)c1[nH]c(C)c(C(=O)OCC)c1C	BAZ2B block 79µM
